Assay results: the supplement of paper PMC12282887
± gives the standard deviation of the averaged measurements.

System: E. coli BW25113 marRABp lux reporter
Test: promoter activity interaction Z-score (Lux/OD deviation from empty-vector control); higher = stronger promoter induction by the compound
Protocol: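 E. coli BW25113 (wild type or ΔmarA/ΔsoxS/Δrob) carrying pTU175 luxCDABE promoter reporters was grown in LB in 384-well plates at 37°C with each of 94 compounds at 4 two-fold concentrations, in biological duplicates. Luminescence and OD600 were read every 30 min for 12 h and integrated as AUC over 8 h (0-8 h WT, 1-9 h mutants). Lux AUC was divided by OD AUC; the interaction score is the residual of a Huber robust fit of each promoter against the empty-vector control, then Z-transformed per promoter.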

| SMILES | promoter activity interaction Z-score (0.07 µg/ml, genetic background: wild type) | promoter activity interaction Z-score (0.07 µg/ml, genetic background: ΔmarA) | promoter activity interaction Z-score (0.07 µg/ml, genetic background: Δrob) | promoter activity interaction Z-score (0.07 µg/ml, genetic background: ΔsoxS) | promoter activity interaction Z-score (0.15 µg/ml, genetic background: wild type) | promoter activity interaction Z-score (0.15 µg/ml, genetic background: ΔmarA) | promoter activity interaction Z-score (0.15 µg/ml, genetic background: Δrob) | promoter activity interaction Z-score (0.15 µg/ml, genetic background: ΔsoxS) | promoter activity interaction Z-score (0.29 µg/ml, genetic background: wild type) | promoter activity interaction Z-score (0.29 µg/ml, genetic background: ΔmarA) | promoter activity interaction Z-score (0.29 µg/ml, genetic background: Δrob) | promoter activity interaction Z-score (0.29 µg/ml, genetic background: ΔsoxS) | promoter activity interaction Z-score (8.6 µg/ml, genetic background: wild type) | promoter activity interaction Z-score (8.6 µg/ml, genetic background: ΔmarA) | promoter activity interaction Z-score (8.6 µg/ml, genetic background: Δrob) | promoter activity interaction Z-score (8.6 µg/ml, genetic background: ΔsoxS) | promoter activity interaction Z-score (17.1 µg/ml, genetic background: wild type) | promoter activity interaction Z-score (17.1 µg/ml, genetic background: ΔmarA) | promoter activity interaction Z-score (17.1 µg/ml, genetic background: Δrob) | promoter activity interaction Z-score (17.1 µg/ml, genetic background: ΔsoxS) | promoter activity interaction Z-score (34.3 µg/ml, genetic background: wild type) | promoter activity interaction Z-score (34.3 µg/ml, genetic background: ΔmarA) | promoter activity interaction Z-score (34.3 µg/ml, genetic background: Δrob) | promoter activity interaction Z-score (34.3 µg/ml, genetic background: ΔsoxS) | promoter activity interaction Z-score (68.6 µg/ml, genetic background: wild type) | promoter activity interaction Z-score (68.6 µg/ml, genetic background: ΔmarA) | promoter activity interaction Z-score (68.6 µg/ml, genetic background: Δrob) | promoter activity interaction Z-score (68.6 µg/ml, genetic background: ΔsoxS) |
| --- | --- | --- | --- | --- | --- | --- | --- | --- | --- | --- | --- | --- | --- | --- | --- | --- | --- | --- | --- | --- | --- | --- | --- | --- | --- | --- | --- | --- |
| NCC[C@H](O)C(=O)N[C@@H]1C[C@H](N)[C@@H](O[C@H]2O[C@H](CN)[C@@H](O)[C@H](O)[C@H]2O)[C@H](O)[C@H]1O[C@H]1O[C@H](CO)[C@@H](O)[C@H](N)[C@H]1O [Amikacin] | -0.0461 ± 0.062 | -0.273 ± 0.075 | -0.255 ± 0.1 | -0.0126 ± 0.0034 | -0.123 ± 0.09 | -0.134 ± 0.044 | -0.00793 ± 0.05 | -0.13 ± 0.069 | 0.0977 ± 0.14 | 0.566 ± 0.32 | 0.0547 ± 0.082 | 0.193 ± 0.079 | – | – | – | – | – | – | – | – | – | – | – | – | – | – | – | – |
| Nc1ccc(C(=O)O)cc1 [4-Aminobenzoic acid] | – | – | – | – | – | – | – | – | – | – | – | – | 0.0884 ± 0.35 | 0.463 ± 0.36 | 0.185 ± 0.28 | 0.0813 ± 0.12 | 0.277 ± 0.097 | 0.444 ± 0.14 | 0.444 ± 0.27 | -0.00694 ± 0.024 | 0.29 ± 0.32 | -0.226 ± 0.0094 | -0.189 ± 0.33 | 0.117 ± 0.0092 | 0.174 ± 0.024 | 1.1 ± 0.03 | 0.919 ± 0.45 | 0.753 ± 0.38 |
